Drawing on publication PMC7862700, “An all-to-all approach to the identification of sequence-specific readers for epigenetic DNA modifications on cytosine”, this text covers binding signal for one sequence.

Holding throughout (test): DAPPL (digital affinity profiling via proximity ligation, sequencing); 10 mM Tris-HCl pH 7.5, 50 mM NaCl, 1 mM DTT, 4% glycerol, room temperature, 30 min; GST-TFs on glutathione beads, 16-mer random dsDNA library, 0.1% formaldehyde crosslink after washing; high values mean tight binding
One assay deals with T1, FLI1 (Homo sapiens, UniProt Q01543 1-452).
T1 sequence: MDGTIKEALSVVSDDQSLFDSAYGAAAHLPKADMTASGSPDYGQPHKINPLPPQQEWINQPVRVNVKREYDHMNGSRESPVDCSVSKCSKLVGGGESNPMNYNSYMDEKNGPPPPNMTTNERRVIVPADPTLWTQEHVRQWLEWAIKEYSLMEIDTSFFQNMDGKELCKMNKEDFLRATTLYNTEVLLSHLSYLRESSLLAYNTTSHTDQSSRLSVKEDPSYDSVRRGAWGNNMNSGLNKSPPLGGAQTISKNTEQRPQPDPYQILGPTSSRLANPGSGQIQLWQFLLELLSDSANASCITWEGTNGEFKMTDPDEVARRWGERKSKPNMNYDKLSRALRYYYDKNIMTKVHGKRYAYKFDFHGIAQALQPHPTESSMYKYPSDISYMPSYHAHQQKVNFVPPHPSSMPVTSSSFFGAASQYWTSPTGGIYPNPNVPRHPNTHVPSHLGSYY
The following applies: protein: recombinant; tags: N-terminal GST; dsDNA, one strand shown. In a few lines:
(§1)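 Sequencing on an Illumina NextSeq500 followed washing, crosslinking with 0.1% formaldehyde, proximity ligation (BsaI/T4 ligase, 1 h, 37 °C) and PCR amplification of pools that had been incubated for 30 min at room temperature with 200 nmole of a random double-stranded 16-mer DNA library in Tris/NaCl/DTT/glycerol buffer. Each pool held DNA-barcoded human transcription factors, expressed in yeast as GST fusions and captured on glutathione beads, plus a tag-only sample. Binding signal is a hexamer's read frequency for a factor divided by its frequency in the tag-only sample.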

The next assay addresses T2, ELK1 (Homo sapiens, UniProt P19419 1-428).
T2 sequence: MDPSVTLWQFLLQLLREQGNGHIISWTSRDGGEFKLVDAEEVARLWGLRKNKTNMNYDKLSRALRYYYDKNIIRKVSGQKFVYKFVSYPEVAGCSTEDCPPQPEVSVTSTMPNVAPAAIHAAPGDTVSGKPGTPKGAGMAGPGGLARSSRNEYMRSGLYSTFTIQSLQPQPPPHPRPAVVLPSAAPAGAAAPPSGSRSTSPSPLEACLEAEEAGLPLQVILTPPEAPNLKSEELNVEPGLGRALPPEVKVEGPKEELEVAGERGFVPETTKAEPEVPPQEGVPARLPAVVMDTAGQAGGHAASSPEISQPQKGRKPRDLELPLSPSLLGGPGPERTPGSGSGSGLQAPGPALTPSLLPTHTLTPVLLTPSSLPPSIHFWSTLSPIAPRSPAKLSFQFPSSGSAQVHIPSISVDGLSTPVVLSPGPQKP
The settings on record: protein: recombinant; tags: N-terminal GST; dsDNA, one strand shown. In a few lines: as §1

The target of the next assay is T3, GABPA (Homo sapiens, UniProt Q06546 1-454).
T3 sequence: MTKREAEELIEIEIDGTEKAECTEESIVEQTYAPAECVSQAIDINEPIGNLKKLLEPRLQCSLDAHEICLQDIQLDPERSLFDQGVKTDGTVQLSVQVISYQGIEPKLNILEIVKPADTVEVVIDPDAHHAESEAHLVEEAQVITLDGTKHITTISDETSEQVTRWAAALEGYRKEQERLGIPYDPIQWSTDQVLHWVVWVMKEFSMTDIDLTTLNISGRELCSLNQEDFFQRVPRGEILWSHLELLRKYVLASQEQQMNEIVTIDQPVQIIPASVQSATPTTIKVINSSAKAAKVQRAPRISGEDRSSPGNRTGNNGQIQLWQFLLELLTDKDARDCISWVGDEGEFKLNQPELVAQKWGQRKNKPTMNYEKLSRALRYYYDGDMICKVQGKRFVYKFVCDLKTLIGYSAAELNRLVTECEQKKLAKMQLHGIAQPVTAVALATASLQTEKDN
The following applies: protein: recombinant; tags: N-terminal GST; dsDNA, one strand shown. Put shortly: as §1

In a further assay the target is T4, ERG (Homo sapiens, UniProt P11308 1-479).
T4 sequence: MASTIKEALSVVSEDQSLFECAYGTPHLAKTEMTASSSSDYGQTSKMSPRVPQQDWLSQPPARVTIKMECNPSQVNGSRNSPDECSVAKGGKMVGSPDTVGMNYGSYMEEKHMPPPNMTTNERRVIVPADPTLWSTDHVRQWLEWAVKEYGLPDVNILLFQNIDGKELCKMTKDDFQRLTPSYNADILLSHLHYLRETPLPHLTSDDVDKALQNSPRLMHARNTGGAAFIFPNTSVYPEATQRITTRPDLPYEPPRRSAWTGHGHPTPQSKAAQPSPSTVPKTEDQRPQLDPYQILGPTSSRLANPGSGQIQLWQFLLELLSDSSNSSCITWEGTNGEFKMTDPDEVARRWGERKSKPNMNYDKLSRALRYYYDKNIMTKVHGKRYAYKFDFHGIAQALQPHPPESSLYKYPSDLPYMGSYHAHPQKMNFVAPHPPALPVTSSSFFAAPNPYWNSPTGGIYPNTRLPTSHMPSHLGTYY
The following applies: protein: recombinant; tags: N-terminal GST; dsDNA, one strand shown. In a few lines: as §1

A further assay addresses ELF1 (Homo sapiens, UniProt P32519 1-619). The following applies: protein: recombinant; tags: N-terminal GST; dsDNA, one strand shown. Put shortly: as §1
The target in another assay is T5, EHF (Homo sapiens, UniProt Q9NZC4 1-300).
T5 sequence: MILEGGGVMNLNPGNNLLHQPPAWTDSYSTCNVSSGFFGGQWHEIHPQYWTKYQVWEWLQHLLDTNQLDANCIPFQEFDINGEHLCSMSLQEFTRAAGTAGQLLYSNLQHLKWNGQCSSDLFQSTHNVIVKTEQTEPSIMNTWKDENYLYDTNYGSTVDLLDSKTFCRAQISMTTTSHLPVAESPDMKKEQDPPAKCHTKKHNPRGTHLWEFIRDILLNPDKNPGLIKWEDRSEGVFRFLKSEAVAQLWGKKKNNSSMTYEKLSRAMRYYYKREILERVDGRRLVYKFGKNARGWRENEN
The settings on record: protein: recombinant; tags: N-terminal GST; dsDNA, one strand shown. Put shortly:
as §1

Another assay concerns the target SPI1 (Homo sapiens, UniProt P17947 1-270). The settings on record: protein: recombinant; tags: N-terminal GST; dsDNA, one strand shown. Put shortly: as §1
The next assay has as its target SPIB (Homo sapiens, UniProt Q01892 1-262). The settings on record: protein: recombinant; tags: N-terminal GST; dsDNA, one strand shown. Put shortly: as §1
The target of a further assay is T6, ELK3 (Homo sapiens, UniProt P41970 1-407).
T6 sequence: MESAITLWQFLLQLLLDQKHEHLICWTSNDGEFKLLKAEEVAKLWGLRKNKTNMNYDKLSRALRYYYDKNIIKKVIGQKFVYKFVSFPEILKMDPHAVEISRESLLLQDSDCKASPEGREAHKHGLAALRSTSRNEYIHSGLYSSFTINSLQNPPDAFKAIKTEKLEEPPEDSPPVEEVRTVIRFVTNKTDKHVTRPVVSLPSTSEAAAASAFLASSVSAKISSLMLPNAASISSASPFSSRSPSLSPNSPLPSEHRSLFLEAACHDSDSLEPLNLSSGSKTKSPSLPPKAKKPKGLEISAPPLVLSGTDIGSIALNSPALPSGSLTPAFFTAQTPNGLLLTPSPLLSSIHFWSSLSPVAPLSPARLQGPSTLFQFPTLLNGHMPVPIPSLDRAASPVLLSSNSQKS
The following applies: protein: recombinant; tags: N-terminal GST; dsDNA, one strand shown. In a few lines: as §1

The target in a further assay is T7, FEV (Homo sapiens, UniProt Q99581 1-238).
T7 sequence: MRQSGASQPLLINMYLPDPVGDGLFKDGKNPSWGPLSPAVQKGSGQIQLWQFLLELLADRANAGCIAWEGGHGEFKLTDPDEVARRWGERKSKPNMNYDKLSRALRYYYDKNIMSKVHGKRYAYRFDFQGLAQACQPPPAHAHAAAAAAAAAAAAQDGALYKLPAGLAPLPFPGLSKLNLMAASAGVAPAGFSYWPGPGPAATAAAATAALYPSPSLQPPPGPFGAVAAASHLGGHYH
The settings on record: protein: recombinant; tags: N-terminal GST; dsDNA, one strand shown. Put shortly: as §1

The target in the next assay is ETV5 (Homo sapiens, UniProt P41161 1-510). The following applies: protein: recombinant; tags: N-terminal GST; dsDNA, one strand shown. Put shortly: as §1
Another assay concerns the target HSF1 (Homo sapiens, UniProt Q00613 1-529). The following applies: protein: recombinant; tags: N-terminal GST; chain copies: 3; dsDNA, one strand shown. In a few lines: as §1
A further assay concerns the target T8, SPIC (Homo sapiens, UniProt Q8N5J4 1-248).
T8 sequence: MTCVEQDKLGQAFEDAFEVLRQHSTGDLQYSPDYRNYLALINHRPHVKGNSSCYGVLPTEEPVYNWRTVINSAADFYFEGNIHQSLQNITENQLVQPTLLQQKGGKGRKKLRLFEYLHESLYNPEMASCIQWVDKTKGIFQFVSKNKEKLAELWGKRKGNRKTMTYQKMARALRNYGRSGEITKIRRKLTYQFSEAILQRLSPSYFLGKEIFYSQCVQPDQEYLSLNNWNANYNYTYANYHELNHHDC
The settings on record: protein: recombinant; tags: N-terminal GST; dsDNA, one strand shown. Put shortly:
as §1

The next assay concerns the target ELF4 (Homo sapiens, UniProt Q99607 1-663). The following applies: protein: recombinant; tags: N-terminal GST; dsDNA, one strand shown. Put shortly:
as §1

The target of another assay is T9, ELK4 (Homo sapiens, UniProt P28324-2 1-405).
T9 sequence: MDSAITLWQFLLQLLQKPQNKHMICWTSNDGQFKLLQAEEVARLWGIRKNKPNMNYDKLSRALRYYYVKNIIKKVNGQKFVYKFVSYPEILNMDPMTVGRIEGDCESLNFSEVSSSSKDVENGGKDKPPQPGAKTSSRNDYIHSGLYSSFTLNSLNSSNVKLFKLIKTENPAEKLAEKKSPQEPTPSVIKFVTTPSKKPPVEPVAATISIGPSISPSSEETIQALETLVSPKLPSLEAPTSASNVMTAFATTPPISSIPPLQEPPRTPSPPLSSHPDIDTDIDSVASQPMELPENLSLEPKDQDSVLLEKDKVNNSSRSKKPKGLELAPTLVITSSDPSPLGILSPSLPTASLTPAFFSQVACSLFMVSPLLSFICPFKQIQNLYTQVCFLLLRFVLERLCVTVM
The following applies: protein: recombinant; tags: N-terminal GST; dsDNA, one strand shown. In a few lines: as §1

The target in a further assay is T10, ETV2 (Homo sapiens, UniProt O00321 1-342).
T10 sequence: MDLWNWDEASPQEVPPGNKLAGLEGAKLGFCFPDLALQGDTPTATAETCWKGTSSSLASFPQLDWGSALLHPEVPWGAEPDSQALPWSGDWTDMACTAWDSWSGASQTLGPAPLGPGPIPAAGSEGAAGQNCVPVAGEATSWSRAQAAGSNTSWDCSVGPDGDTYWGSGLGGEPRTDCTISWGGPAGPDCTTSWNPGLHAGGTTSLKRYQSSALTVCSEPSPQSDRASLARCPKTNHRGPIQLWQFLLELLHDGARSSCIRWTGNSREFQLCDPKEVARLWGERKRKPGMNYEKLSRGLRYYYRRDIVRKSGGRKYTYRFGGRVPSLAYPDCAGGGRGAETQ
The settings on record: protein: recombinant; tags: N-terminal GST; dsDNA, one strand shown. Put shortly: as §1

A further assay deals with T11, ELF3 (Homo sapiens, UniProt P78545 1-371).
T11 sequence: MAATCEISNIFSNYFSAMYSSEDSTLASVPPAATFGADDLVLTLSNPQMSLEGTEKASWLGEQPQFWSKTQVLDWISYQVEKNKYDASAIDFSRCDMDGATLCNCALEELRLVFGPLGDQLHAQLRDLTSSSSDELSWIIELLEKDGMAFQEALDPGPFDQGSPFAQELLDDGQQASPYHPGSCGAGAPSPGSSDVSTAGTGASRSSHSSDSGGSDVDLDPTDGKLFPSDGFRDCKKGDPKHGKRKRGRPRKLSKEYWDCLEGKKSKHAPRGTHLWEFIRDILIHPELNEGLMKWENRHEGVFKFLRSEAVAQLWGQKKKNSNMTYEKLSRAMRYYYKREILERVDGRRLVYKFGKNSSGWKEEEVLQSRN
The settings on record: protein: recombinant; tags: N-terminal GST; dsDNA, one strand shown. In a few lines: as §1

The target in a further assay is ETV1 (Homo sapiens, UniProt P50549 1-477). The following applies: protein: recombinant; tags: N-terminal GST; dsDNA, one strand shown. Put shortly:
as §1

Sequence of HSF1 (Q00613 whole entry): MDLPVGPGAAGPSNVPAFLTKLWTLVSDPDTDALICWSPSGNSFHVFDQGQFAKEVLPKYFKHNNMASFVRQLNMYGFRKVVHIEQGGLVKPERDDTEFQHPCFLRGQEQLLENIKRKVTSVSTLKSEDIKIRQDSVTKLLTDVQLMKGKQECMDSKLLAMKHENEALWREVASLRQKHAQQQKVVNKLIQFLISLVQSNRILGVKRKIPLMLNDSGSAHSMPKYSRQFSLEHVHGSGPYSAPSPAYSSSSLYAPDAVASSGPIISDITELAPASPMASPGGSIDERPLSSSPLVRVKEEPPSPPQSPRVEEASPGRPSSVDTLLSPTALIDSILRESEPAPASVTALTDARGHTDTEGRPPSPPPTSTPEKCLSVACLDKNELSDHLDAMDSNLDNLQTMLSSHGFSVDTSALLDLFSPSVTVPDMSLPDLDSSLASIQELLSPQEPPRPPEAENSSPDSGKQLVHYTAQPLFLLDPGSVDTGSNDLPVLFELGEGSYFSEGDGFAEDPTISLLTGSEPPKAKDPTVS
Sequence of ETV1 (P50549 whole entry): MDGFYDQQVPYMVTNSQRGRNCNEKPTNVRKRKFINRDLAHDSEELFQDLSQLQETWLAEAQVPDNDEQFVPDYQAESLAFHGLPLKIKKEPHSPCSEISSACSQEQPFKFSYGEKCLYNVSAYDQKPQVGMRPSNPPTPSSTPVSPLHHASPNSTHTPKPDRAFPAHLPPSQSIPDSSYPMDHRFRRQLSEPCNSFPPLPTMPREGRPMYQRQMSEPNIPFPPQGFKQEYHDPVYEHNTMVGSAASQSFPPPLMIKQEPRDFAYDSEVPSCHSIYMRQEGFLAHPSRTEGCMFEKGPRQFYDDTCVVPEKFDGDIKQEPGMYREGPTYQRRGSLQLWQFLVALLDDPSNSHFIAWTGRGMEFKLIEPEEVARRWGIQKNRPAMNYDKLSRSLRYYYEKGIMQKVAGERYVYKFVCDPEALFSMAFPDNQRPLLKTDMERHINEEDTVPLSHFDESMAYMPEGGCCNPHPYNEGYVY
Sequence of ELF1 (P32519 whole entry): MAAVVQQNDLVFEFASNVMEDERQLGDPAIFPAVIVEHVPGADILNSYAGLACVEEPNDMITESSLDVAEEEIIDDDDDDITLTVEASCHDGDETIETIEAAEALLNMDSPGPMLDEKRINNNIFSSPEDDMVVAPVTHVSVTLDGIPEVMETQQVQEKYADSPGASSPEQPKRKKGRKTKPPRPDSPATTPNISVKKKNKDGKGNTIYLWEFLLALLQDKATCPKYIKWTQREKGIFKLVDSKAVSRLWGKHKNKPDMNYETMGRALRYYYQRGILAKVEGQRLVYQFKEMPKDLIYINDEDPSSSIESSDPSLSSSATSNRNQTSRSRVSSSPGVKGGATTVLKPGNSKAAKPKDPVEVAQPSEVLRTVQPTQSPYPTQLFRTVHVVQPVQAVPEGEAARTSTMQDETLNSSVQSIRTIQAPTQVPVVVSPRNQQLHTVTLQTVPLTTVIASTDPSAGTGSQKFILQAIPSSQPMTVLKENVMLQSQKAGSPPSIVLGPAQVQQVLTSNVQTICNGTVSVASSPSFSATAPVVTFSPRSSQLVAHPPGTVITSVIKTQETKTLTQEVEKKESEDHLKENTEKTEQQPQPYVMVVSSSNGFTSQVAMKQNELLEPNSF
Sequence of ETV5 (P41161 whole entry): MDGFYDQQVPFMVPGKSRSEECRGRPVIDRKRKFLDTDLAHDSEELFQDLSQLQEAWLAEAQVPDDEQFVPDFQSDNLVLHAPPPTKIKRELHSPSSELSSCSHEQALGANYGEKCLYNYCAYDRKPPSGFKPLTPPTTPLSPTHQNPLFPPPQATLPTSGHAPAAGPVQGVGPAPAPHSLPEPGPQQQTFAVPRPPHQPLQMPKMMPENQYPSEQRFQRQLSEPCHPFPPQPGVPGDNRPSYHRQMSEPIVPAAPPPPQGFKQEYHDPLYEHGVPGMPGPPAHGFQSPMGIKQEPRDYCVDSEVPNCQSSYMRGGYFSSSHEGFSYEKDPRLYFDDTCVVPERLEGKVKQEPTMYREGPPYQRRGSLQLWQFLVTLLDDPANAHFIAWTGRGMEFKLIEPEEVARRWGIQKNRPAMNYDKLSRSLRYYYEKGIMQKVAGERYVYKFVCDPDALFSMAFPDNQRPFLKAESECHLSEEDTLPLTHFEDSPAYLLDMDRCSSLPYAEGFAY
Sequence of ELF4 (Q99607 whole entry): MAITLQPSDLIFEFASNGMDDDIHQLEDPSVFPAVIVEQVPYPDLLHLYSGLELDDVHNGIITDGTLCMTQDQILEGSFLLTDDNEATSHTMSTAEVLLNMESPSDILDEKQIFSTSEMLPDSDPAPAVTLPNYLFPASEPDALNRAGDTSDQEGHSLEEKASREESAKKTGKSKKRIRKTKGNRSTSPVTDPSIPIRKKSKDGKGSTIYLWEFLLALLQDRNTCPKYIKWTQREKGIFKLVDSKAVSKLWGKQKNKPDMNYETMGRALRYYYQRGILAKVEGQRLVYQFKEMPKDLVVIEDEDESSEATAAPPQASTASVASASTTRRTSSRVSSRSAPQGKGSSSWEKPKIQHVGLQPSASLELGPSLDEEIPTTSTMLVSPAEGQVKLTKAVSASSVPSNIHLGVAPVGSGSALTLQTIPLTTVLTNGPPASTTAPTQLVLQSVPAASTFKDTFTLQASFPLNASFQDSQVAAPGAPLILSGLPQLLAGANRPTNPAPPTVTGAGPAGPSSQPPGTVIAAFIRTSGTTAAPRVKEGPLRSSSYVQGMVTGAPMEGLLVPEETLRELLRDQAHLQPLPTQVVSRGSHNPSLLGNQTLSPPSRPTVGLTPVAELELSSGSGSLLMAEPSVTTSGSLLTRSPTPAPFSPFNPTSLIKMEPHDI
Sequence of SPIB (Q01892 whole entry): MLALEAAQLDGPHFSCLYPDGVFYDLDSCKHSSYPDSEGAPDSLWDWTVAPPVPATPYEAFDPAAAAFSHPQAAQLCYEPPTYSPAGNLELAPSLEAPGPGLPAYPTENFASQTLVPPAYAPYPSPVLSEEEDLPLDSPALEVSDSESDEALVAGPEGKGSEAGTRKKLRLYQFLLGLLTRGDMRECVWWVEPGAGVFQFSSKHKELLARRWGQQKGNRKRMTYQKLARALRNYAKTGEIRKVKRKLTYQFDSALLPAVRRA

As to GTCTTC, the binding signal was 1.4 fold enrichment (6-mer frequency, TF over GST control) with FLI1; 1.31 fold enrichment (6-mer frequency, TF over GST control) in the assay with ELK1; 1.19 fold enrichment (6-mer frequency, TF over GST control) in the assay with GABPA; 1.42 fold enrichment (6-mer frequency, TF over GST control) in the assay with ERG; 1.43 fold enrichment (6-mer frequency, TF over GST control) with ELF1; 1.31 fold enrichment (6-mer frequency, TF over GST control) in the assay with EHF. Also, the binding signal was 1.28 fold enrichment (6-mer frequency, TF over GST control) in the assay with SPI1; 1.29 fold enrichment (6-mer frequency, TF over GST control) with SPIB; 1.17 fold enrichment (6-mer frequency, TF over GST control) in the assay with ELK3; 1.34 fold enrichment (6-mer frequency, TF over GST control) with FEV; 1.31 fold enrichment (6-mer frequency, TF over GST control) with ETV5; 1.17 fold enrichment (6-mer frequency, TF over GST control) in the assay with HSF1. The binding signal with SPIC is 1.18 fold enrichment (6-mer frequency, TF over GST control); with ELF4, 1.23 fold enrichment (6-mer frequency, TF over GST control); with ELK4, 1.14 fold enrichment (6-mer frequency, TF over GST control); with ETV2, 1.22 fold enrichment (6-mer frequency, TF over GST control); with ELF3, 1.46 fold enrichment (6-mer frequency, TF over GST control); with ETV1, 1.29 fold enrichment (6-mer frequency, TF over GST control).
